Results published in PubChem BioAssay (EPA / NIEHS).
Several values for one entry are separate records, joined by “and”; a condition that tells them apart may be missing. Equal values may be shown once. Results filed as inconclusive are left out. Some compounds were tested as several samples or in several runs, with calls that do not always agree. Activity calls are given as the source filed them. Rule for the calls, unless noted: active = hit-call score of the fitted dose curve at least 0.9, where 1 is the maximum; inactive = score below 0.9.

Assays:
[1] = target: human Retinoid X Receptor beta (RXRb), RXRB (gene 6257) (UniProt P28702); test: ATG_RXRb_TRANS: Attagene TRANS-FACTORIAL HepG2 Assay for human Retinoid X Receptor beta (RXRb) (AID 2283013; active = hit-call score of the fitted dose curve at least 0.9, where 1 is the maximum)
human Retinoid X Receptor beta (RXRb), RXRB (gene 6257), sequence (P28702 whole entry, looked up, the tested form may be a part): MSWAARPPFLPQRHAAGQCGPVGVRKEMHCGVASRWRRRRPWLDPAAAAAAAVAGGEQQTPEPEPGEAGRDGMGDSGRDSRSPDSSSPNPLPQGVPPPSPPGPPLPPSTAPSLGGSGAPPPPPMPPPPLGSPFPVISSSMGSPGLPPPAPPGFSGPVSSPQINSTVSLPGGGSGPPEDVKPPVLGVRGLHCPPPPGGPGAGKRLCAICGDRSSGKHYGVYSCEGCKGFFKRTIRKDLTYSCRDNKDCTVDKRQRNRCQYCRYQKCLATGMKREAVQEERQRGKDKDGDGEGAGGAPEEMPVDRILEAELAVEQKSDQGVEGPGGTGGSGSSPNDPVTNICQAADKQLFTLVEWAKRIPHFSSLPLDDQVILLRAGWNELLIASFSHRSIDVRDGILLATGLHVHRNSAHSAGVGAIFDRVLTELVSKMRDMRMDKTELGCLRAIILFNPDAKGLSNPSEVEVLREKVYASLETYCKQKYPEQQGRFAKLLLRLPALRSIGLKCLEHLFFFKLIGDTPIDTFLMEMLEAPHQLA
Summary of the method: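 Readout is reporter transcript induction after 24 h dosing. It is measured by RT-PCR of total RNA followed by fluorescent capillary electrophoresis. HepG2 liver cells carry transfected multiple reporter units driven by an exogenous RXRb-Gal4 fusion; activity is relative to DMSO.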

[2] = target: human Thyroid Receptor alpha (THRa1), THRA (gene 7067) (UniProt P10827); test: ATG_THRa1_TRANS: Attagene TRANS-FACTORIAL HepG2 Assay for human Thyroid Receptor alpha (THRa1) (AID 2283014; active = hit-call score of the fitted dose curve at least 0.9, where 1 is the maximum)
human Thyroid Receptor alpha (THRa1), THRA (gene 7067), sequence (P10827 whole entry, looked up, the tested form may be a part): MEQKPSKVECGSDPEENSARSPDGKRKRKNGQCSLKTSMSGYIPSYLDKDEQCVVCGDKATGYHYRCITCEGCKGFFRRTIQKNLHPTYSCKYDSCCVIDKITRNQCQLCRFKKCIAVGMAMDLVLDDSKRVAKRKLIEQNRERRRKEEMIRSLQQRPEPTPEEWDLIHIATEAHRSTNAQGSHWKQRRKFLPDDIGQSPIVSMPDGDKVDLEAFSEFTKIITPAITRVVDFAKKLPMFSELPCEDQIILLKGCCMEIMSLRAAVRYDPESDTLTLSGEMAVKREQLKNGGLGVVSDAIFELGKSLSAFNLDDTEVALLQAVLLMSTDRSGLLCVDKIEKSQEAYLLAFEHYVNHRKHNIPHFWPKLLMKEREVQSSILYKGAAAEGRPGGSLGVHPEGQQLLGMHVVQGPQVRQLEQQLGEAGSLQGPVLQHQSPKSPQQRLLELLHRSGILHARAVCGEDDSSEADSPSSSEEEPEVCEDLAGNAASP
Summary of the method: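 HepG2 cells transiently transfected with multiplexed GAL4-UAS reporter units for exogenous chimeric THRa1-Gal4; reporter mRNA measured 24 h after dosing by RT-PCR, 6-FAM labelling, HpaI digestion and capillary electrophoresis. Gain-of-signal fitted versus DMSO baseline.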

[3] = read-out: E-selectin (Homo sapiens) (UniProt P16581); test: BSK_3C_Eselectin: BioMAP Diversity Plus: 3C Assay for Eselectin Biomarker Activity (AID 2283015); details: primary human endothelial cells (HUVEC); actives raise or lower the signal
Summary of the method: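 Primary human umbilical vein endothelial cells (3C system) were dosed with chemical and cell-surface E-selectin measured by ELISA 24 h later. Bidirectional curve fitting used DMSO as negative control and baseline.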

[4] = read-out: Interleukin-1 alpha (IL1a), IL1A (gene 3552); test: BSK_BE3C_IL1a: BioMAP Diversity Plus: BE3C Assay for Interleukin-1 alpha (IL1a) Biomarker Activity (AID 2283016); details: primary human bronchial epithelial cells; actives raise or lower the signal
Summary of the method: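 IL-1a measured by ELISA after 24 h treatment of human primary bronchial epithelial cells, with gain or loss of signal fitted versus DMSO. Parallel cultures stained with SRB gauge overt cytotoxicity.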

[5] = read-out: Monocyte Chemoattractant Protein-1 (MCP1), CCL2 (gene 6347); test: BSK_3C_MCP1: BioMAP Diversity Plus: 3C Assay for Monocyte Chemoattractant Protein-1 (MCP1) Biomarker Activity (AID 2283017); details: primary human endothelial cells (HUVEC); actives raise or lower the signal
Summary of the method: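 Primary human umbilical vein endothelial cells (3C system) were exposed to test chemical for 24 h, after which MCP-1 was quantified by ELISA. Activity was fitted bidirectionally against DMSO as negative control and baseline.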

[6] = read-out: Monocyte Chemoattractant Protein-1 (MCP1), CCL2 (gene 6347); test: BSK_4H_MCP1: BioMAP Diversity Plus: 4H Assay for Monocyte Chemoattractant Protein-1 (MCP1) Biomarker Activity (AID 2283018); details: primary human endothelial cells (HUVEC); actives raise or lower the signal
Summary of the method: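 ELISA of MCP-1 (CCL2) 24 h after chemical dosing of HUVEC in the BioMAP 4H system. Gain or loss versus DMSO fitted; parallel SRB staining (560 nm) tracked overt cytotoxicity.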

[7] = read-out: Human Leukocyte Antigen - DR isotype (HLADR), HLA-DRA (gene 3122); test: BSK_3C_HLADR: BioMAP Diversity Plus: 3C Assay for Human Leukocyte Antigen - DR isotype (HLADR) Biomarker Activity (AID 2283019); details: primary human endothelial cells (HUVEC); actives raise or lower the signal
Summary of the method: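 Primary human umbilical vein endothelial cells (3C system) were dosed with compound and cell-surface HLA-DR was quantified by ELISA at 24 h. Activity was fitted bidirectionally against DMSO as negative control and baseline.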

[8] = read-out: Interleukin-8 (IL8), CXCL8 (gene 3576); test: BSK_3C_IL8: BioMAP Diversity Plus: 3C Assay for Interleukin-8 (IL8) Biomarker Activity (AID 2283020); details: primary human endothelial cells (HUVEC); actives raise or lower the signal
Summary of the method: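 IL-8 was measured by ELISA in HUVEC cultures 24 h after chemical dosing, with gain or loss of signal fitted relative to DMSO. Parallel SRB total-protein staining tracked overt cytotoxicity.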

[9] = read-out: Monokine induced gamma interferon (MIG), CXCL9 (gene 4283); test: BSK_3C_MIG: BioMAP Diversity Plus: 3C Assay for Monokine induced gamma interferon (MIG) Biomarker Activity (AID 2283021); details: primary human endothelial cells (HUVEC); actives raise or lower the signal;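 for AC50: MIG protein level measured by immunoassay in the treated endothelial cultures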
Summary of the method: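 ELISA measurement of MIG in human umbilical vein endothelial cells 24 h after treatment. Cytotoxicity tracked by SRB staining in parallel cultures; gain or loss of signal fitted relative to DMSO.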

[10] = target: human Vitamin D Receptor (VDR), VDR (gene 7421) (UniProt P11473); test: ATG_VDR_TRANS: Attagene TRANS-FACTORIAL HepG2 Assay for human Vitamin D Receptor (VDR) (AID 2283022; active = hit-call score of the fitted dose curve at least 0.9, where 1 is the maximum)
human Vitamin D Receptor (VDR), VDR (gene 7421), sequence (P11473 whole entry, looked up, the tested form may be a part): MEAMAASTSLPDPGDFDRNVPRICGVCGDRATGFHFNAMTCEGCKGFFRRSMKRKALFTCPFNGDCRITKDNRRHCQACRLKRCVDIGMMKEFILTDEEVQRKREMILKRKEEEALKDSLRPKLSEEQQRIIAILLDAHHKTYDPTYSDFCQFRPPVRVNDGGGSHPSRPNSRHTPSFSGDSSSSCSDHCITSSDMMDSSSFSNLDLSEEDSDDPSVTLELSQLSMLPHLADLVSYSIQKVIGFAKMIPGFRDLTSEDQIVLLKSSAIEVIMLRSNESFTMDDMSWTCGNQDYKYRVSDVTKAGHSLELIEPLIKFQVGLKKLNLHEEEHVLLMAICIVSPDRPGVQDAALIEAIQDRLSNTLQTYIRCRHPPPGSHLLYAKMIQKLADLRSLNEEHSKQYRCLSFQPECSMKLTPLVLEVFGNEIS
Summary of the method: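 HepG2 cells were transiently transfected with multiple GAL4-UAS reporter units, so signal reflects exogenous chimeric receptor-Gal4 activity. After 24 h compound exposure, reporter mRNA was measured by RT-PCR, fluorescent labelling and capillary electrophoresis, fitted for gain of signal versus DMSO.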

Measured: AC50

E-selectin (Homo sapiens), sequence (P16581 whole entry, looked up): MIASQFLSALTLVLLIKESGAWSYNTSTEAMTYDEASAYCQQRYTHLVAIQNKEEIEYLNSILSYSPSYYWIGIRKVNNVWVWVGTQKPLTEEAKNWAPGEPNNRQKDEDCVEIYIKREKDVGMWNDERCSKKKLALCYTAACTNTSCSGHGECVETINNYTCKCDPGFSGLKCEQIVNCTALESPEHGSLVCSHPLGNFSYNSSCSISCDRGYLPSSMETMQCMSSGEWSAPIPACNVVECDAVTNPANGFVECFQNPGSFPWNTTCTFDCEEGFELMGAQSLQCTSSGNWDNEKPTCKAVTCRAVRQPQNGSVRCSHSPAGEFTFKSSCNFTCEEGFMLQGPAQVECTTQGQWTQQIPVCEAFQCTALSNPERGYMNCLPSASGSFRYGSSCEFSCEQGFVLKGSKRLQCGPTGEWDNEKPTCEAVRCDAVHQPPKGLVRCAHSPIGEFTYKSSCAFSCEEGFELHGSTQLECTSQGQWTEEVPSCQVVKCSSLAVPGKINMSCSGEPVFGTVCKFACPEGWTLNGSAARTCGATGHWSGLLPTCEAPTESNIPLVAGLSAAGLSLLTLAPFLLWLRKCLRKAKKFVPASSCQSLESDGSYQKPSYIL

CN(C)CCO
not listed: [10]
inactive: all other assays above

C[C@]12CCC(=O)C=C1CC[C@@H]1[C@@H]2CC[C@]2(C)C(=O)CC[C@@H]12
not listed: [10]
inactive: all other assays above

OCC(O)CO
inactive: [1]

Sc1ccccc1
not listed: [10]
inactive: all other assays above

CCC(C)c1cc([N+](=O)[O-])cc([N+](=O)[O-])c1O (stereo not drawn)
active: [3] 8.02 µM | [5] 9.99 µM | [6] 5.15 µM | [7] 14 µM | [8] 7.38 µM
inactive: [1] | [2] | [4] | [9]

CO/C=C(/C(=O)OC)c1ccccc1COc1cccc(C(F)(F)F)n1
active: [1] 13.2 µM | [3] 7.64 µM | [5] 7.3 µM | [7] 9.84 µM | [8] 10.1 µM
inactive: [2] | [4] | [6] | [9]

CCOC(=O)C(O)(c1ccc(Cl)cc1)c1ccc(Cl)cc1
active: [3] 32 µM | [5] 31 µM | [6] 25.3 µM | [7] 31.3 µM | [8] 31.1 µM | [9] 39.4 µM
inactive: [1] | [2] | [4]

NS(=O)(=O)C(F)(F)C(F)(F)C(F)(F)C(F)(F)C(F)(F)C(F)(F)C(F)(F)C(F)(F)F
inactive: [1] | [2] | [4]
active: [3] 32.5 µM and 56.3 µM and 49.4 µM | [4] 43.9 µM and 42.4 µM | [5] 34.4 µM and 47.7 µM and 48.9 µM | [6] 24.8 µM and 37.8 µM and 11.1 µM | [7] 27.1 µM and 42.6 µM and 44.3 µM | [8] 32.8 µM and 47.7 µM and 53.4 µM | [9] 33.3 µM and 51.2 µM and 47.8 µM

CCC(C)(c1ccc(O)cc1)c1ccc(O)cc1
inactive: [1] | [2] | [3] | [4] | [9]
active: [1] 9.02 µM and 17.8 µM and 19.6 µM | [5] 20 µM | [6] 10.7 µM | [7] 24.7 µM | [8] 22.9 µM

CCC(=O)O[C@H]1CC[C@H]2[C@@H]3CCC4=CC(=O)CC[C@]4(C)[C@H]3CC[C@]12C
inactive: [1] | [2] | [4]
active: [3] 32.6 µM | [5] 29 µM | [6] 31.8 µM | [7] 33.9 µM | [8] 27.3 µM | [9] 38.8 µM

CCSC(=O)N(CC)C1CCCCC1
not listed: [2] | [10]
inactive: all other assays above

Cc1cc(O)ccc1Cl
not listed: [10]
inactive: all other assays above

CCC(C)(CC)c1cc(NC(=O)c2c(OC)cccc2OC)on1
not listed: [2] | [10]
inactive: all other assays above

C=CC(N)=O
active: [1] 15.8 µM
not listed: [2] | [10]
inactive: all other assays above

c1cc2ccc3cccc4ccc(c1)c2c34
active: [1] 41.4 µM
not listed: [10]
inactive: all other assays above

ClC(Cl)=C(c1ccc(Cl)cc1)c1ccc(Cl)cc1
inactive: [2] | [4] | [10]
active: [1] 17.5 µM [middle of 4 runs] | [3] 30.7 µM | [6] 20 µM | [7] 30.5 µM | [8] 32.1 µM | [9] 35 µM

Cc1ccc(O)c(C)c1
active: [7] 7.99 µM
not listed: [10]
inactive: all other assays above

O=C(NC(=O)c1c(F)cccc1F)Nc1cc(Cl)c(OC(F)(F)C(F)F)c(Cl)c1
not listed: [10]
inactive: all other assays above
